Inconclusive results are not listed. Active and inactive are the calls of the source. Unless noted, calls follow the shape of the dose curve; as a rule, active = well fitted curve in the direction sought with a large enough effect in the repeat runs; inconclusive = weak or mixed curves; inactive = no such curve, though single readings can be large; an effect the other way counts as inactive or inconclusive.
Legend:
[1] = molecular target: Thyrotropin receptor (Homo sapiens) (UniProt P16473); assay: qHTS assay to identify small molecule agonists of the thyroid stimulating hormone receptor (TSHR) signaling pathway (AID 1224843; calls by dose curve; also: nearly all actives have a fitted effect of over 45% in size)
Sequence of Thyrotropin receptor (Homo sapiens) (P16473 whole entry, looked up): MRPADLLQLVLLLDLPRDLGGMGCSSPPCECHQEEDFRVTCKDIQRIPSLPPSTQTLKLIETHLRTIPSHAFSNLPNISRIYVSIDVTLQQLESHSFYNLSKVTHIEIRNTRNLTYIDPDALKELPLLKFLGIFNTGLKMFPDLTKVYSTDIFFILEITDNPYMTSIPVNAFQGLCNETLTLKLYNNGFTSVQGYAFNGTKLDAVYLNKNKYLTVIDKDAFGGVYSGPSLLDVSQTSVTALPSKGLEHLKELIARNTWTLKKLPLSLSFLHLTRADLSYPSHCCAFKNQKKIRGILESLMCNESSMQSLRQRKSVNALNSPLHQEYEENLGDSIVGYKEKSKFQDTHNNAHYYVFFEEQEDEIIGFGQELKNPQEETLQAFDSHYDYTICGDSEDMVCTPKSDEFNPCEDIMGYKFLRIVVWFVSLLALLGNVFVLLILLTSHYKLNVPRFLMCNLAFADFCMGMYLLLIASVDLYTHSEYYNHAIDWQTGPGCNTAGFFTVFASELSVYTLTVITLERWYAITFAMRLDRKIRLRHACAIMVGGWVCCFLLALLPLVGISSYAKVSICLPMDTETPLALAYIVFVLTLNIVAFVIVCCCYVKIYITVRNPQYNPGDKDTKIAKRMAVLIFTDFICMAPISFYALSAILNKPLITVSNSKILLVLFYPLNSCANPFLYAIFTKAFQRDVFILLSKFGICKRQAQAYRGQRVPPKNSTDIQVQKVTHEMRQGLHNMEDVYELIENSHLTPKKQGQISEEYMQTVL
In short: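 Agonist-mode screen: TSHR HEK293 cells received test chemicals for half an hour at room temperature, then HTRF cAMP detection reagents for one hour prior to fluorescence measurement. Each chemical ran as a 15-concentration series, triplicated.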

[2] = qHTS assay to identify small molecule agonists of the hypoxia (HIF-1) signaling pathway - cell viability counter screen (AID 1224844; calls by dose curve; also: nearly all actives have a fitted effect of over 50% in size; also: potency is read from the fitted curve at half-maximal effect)
In short: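 HRE-bla ME-180; 0.5% dFBS; cpd 17 h, 37C, 5% CO2; CellTiter-Glo lum., 30 min RT, post-FRET read, same wells.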

[3] = qHTS assay to identify small molecule agonists of H2AX - cell viability counter screen (AID 1224847; calls by dose curve; also: nearly all actives have a fitted effect of over 30% in size; also: potency is read from the fitted curve at half-maximal effect; as to activity change, negative = cytotoxicity: top concentration of the series differs between compounds)
In short: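 Wild-type CHO-K1 cells (10% FBS medium) were plated overnight at 37C, exposed to compounds at 15 concentrations for 3 hr at 37C (0.76% DMSO final), and viability was read as CellTiter-Glo luminescence after 30 min at room temperature.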

[4] = qHTS assay to identify small molecule agonists of the estrogen related receptor (ERR) signaling pathway from Tox21 library (AID 1224849; calls by dose curve; also: nearly all actives have a fitted effect of over 15% in size); settings: ERR reporter cell line, ONE-Glo luciferase, 18 h; at 92.4 µM (top of the series) unless noted
In short: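 Tox21 compounds tested for ERR agonism in an NTP reporter cell line: 18 h treatment at 37 C, then ONE-Glo luminescence.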

[5] = qHTS RealTime-Glo MT Cell Viability Assay in HepG2 cells - 24 hour (AID 1224867); also: nearly all actives have a fitted effect of over 50% in size
In short: (§1)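 Real-time, nonlytic viability: 600 HepG2 cells/well mixed with NanoLuc enzyme plus prosubstrate; 5 h settle, compound (DMSO) added by pintool; luminescence monitored over 40 h at 37 C.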

[6] = qHTS RealTime-Glo MT Cell Viability Assay in HEK293 cells - 32 hour (AID 1224868); also: nearly all actives have a fitted effect of over 50% in size; also: potency is read from the fitted curve at half-maximal effect; as to activity change, negative = cytotoxic: top concentration of the series differs between compounds
In short: (§2)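 Cells + reagent dispensed (600 cells/well, HEK293) → 5 h at 37 C/5% CO2 → 23 nL compound in DMSO pinned → 40 h at 37 C → luminescence read at 0, 8, 16, 24, 32, 40 h.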

[7] = A CellTox Green Cytotoxicity Assay to monitor cytotoxicity in HEK293 cells - 0 hour (AID 1224869); also: nearly all actives have a fitted effect of over 50% in size
In short: (§3)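 Tox21 screen in HEK293: membrane-impermeant cyanine dye fluoresces on binding dead-cell DNA; compound pinned 5 h post-seeding, plates held at 37 C, signal read repeatedly through 40 h.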

[8] = qHTS RealTime-Glo MT Cell Viability Assay in HepG2 cells - 40 hour (AID 1224870); also: nearly all actives have a fitted effect of over 50% in size
In short: (§4)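 HepG2 cells (600/well) mixed with RealTime-Glo MT reagent, settled 5 h at 37 C/5% CO2 before compound addition. Nonlytic NanoLuc luminescence from viable-cell prosubstrate reduction read repeatedly during 40 h treatment at 37 C.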

[9] = A CellTox Green Cytotoxicity Assay to monitor cytotoxicity in HEK293 cells - 40 hour (AID 1224871); also: nearly all actives have a fitted effect of over 45% in size
In short: as §3

[10] = qHTS RealTime-Glo MT Cell Viability Assay in HEK293 cells - 16 hour (AID 1224872); also: nearly all actives have a fitted effect of over 50% in size; also: potency is read from the fitted curve at half-maximal effect; as to activity change, negative = cytotoxicity: top concentration of the series differs between compounds
In short: as §2

[11] = qHTS RealTime-Glo MT Cell Viability Assay in HepG2 cells - 8 hour (AID 1224873); also: nearly all actives have a fitted effect of over 55% in size
In short: as §4

[12] = qHTS RealTime-Glo MT Cell Viability Assay in HEK293 cells - 40 hour (AID 1224874); settings: RealTime-Glo luminescence; max response: stronger effect = lower value; also: nearly all actives have a fitted effect of over 50% in size; also: potency is read from the fitted curve at half-maximal effect
In short: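 HEK293 + NanoLuc + prosubstrate, 600 cells/well; 5 h, 37 C/5% CO2; compound 23 nL in DMSO by pintool; 37 C; luminescence read at 0, 8, 16, 24, 32 and 40 h time points.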

[13] = A CellTox Green Cytotoxicity Assay to monitor cytotoxicity in HEK293 cells - 24 hour (AID 1224875); also: nearly all actives have a fitted effect of over 45% in size
In short: as §3

[14] = A CellTox Green Cytotoxicity Assay to monitor cytotoxicity in HepG2 cells - 16 hour (AID 1224876); also: nearly all actives have a fitted effect of over 45% in size
In short: (§5)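 Measurements at 0, 8, 16, 24, 32 and 40 h of treatment captured CellTox Green fluorescence in HepG2 cells that had been co-plated with reagent and preincubated 5 h at 37 C/5% CO2.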

[15] = A CellTox Green Cytotoxicity Assay to monitor cytotoxicity in HepG2 cells - 24 hour (AID 1224878); also: nearly all actives have a fitted effect of over 45% in size
In short: as §5

[16] = A CellTox Green Cytotoxicity Assay to monitor cytotoxicity in HepG2 cells - 40 hour (AID 1224879); also: nearly all actives have a fitted effect of over 40% in size; also: potency is read from the fitted curve at half-maximal effect
In short: as §5

[17] = qHTS assay to identify small molecule agonists of the hypoxia (HIF-1) signaling pathway (AID 1224846; active = well fitted activation curve with a large enough effect in the signal ratio in the repeat runs, not every such curve was filed as active; the % refers to the signal ratio)
In short: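 Reporter induction in HRE-bla ME-180 cells is taken as agonism: cells sit 5 hrs after plating, receive compounds or DMSO only, incubate 17 hrs at 37C under 5% CO2, and are loaded with CCF4-AM for beta-lactamase FRET measurement.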

[18] = qHTS assay to identify small molecule antagonists of the estrogen related receptor (ERR) signaling pathway from Tox21 library (AID 1224848); also: nearly all actives have a fitted effect of over 50% in size
In short: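 Quantitative high-throughput format: ERR reporter cells (2,000/well) pre-incubated 6 h, treated 18 h at 37 C with compounds in DMSO alongside positive and negative controls, then read by ONE-Glo luminescence.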

[19] = qHTS RealTime-Glo MT Cell Viability Assay in HepG2 cells - 32 hour (AID 1224877); also: nearly all actives have a fitted effect of over 55% in size
In short: as §1

[20] = qHTS assay to identify small molecule agonists of H2AX (AID 1224845; active = well fitted activation curve with a large enough effect in the signal ratio in the repeat runs, not every such curve was filed as active; the % refers to the signal ratio)
In short: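 Wild-type CHO-K1 cells, plated overnight, exposed 3hr at 37C to 15 concentrations (0.76% DMSO final). Lysed, then HTRF anti-pH2AX (S139) cryptate and anti-H2AX-d2 antibodies, 24 hr room temperature; 665/620 nm emission read.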
% is scaled to controls: 0 for no effect and ±100 for the full control effect.

C[N+]1(C)CCC(=C(c2ccccc2)c2ccccc2)CC1
inactive: Potency [1] | Potency [2] | Potency [3] | activity change, positive = activation [4] -2% [at 42.5 µM] | Potency [5] | Potency [6] | Potency [7] | Potency [8] | Potency [9] | Potency [10] | Potency [11] | max response [12] 7.64% | Potency [13] | Potency [14] | Potency [15] | Potency [16]

COC(=O)c1cc(Cl)ccc1NS(=O)(=O)C(F)(F)F
inactive: Potency [1] | Potency [2] | outcome [17] | Potency [18] | activity change, positive = activation [4] 6.47% [at 42.5 µM] | Potency [5] | Potency [6] | Potency [7] | Potency [8] | Potency [9] | Potency [10] | Potency [11] | max response [12] 2.62% | Potency [13] | Potency [14] | Potency [15] | Potency [16]

Fc1ccccc1[C@@H](F)COC1CCC(Nc2ncnc3[nH]ncc23)CC1 (stereo partly drawn)
active: Potency [3] 101 µM | Potency [6] 21.9 µM | Potency [12] 24.5 µM
inactive: Potency [1] | Potency [2] | outcome [17] | Potency [5] | Potency [7] | Potency [8] | Potency [11] | Potency [13] | Potency [14] | Potency [19] | Potency [15] | Potency [16]

CCCOc1ccc(S(=O)(=O)N2CCN(CC)CC2)cc1-c1nc2c(CC)n(Cc3ccccn3)nc2c(=O)[nH]1
inactive: Potency [1] | Potency [2] | outcome [17] | activity change, positive = activation [4] -21.4% | Potency [5] | Potency [7] | Potency [8] | Potency [9] | Potency [10] | Potency [11] | Potency [13] | Potency [14] | Potency [19] | Potency [15] | Potency [16]

CCOC(=N)CC(=O)OCC
inactive: Potency [1] | Potency [5] | Potency [6] | Potency [7] | Potency [8] | Potency [9] | Potency [10] | Potency [11] | Potency [13] | Potency [14] | Potency [19] | Potency [15] | Potency [16]
active: Potency [2] 19.5 µM

CCOC(=O)N1CCC(n2c(=O)[nH]c3cc(Cl)ccc32)CC1
inactive: Potency [1] | Potency [2] | outcome [17] | Potency [5] | Potency [7] | Potency [8] | Potency [9] | Potency [11] | Potency [13] | Potency [14] | Potency [19] | Potency [15] | Potency [16]

C(=C\c1ccccc1)/CN1CCN(C(c2ccccc2)c2ccccc2)CC1
inactive: Potency [1] | Potency [2] | Potency [5] | Potency [7] | Potency [8] | Potency [9] | Potency [11] | Potency [13] | Potency [14] | Potency [19] | Potency [15]

Cc1c(C(=O)NN2CCCCC2)nn(-c2ccc(Cl)cc2Cl)c1-c1ccc(Cl)cc1
active: Potency [2] 21.3 µM
inactive: Potency [1] | Potency [3] | Potency [5] | Potency [7] | Potency [8] | Potency [9] | Potency [11] | Potency [13] | Potency [14] | Potency [15] | Potency [16]

CCc1c2c(nc3ccc(OC(=O)N4CCC(N5CCCCC5)CC4)cc13)-c1cc3c(c(=O)n1C2)COC(=O)[C@]3(O)CC
inactive: Potency [1] | outcome [17] | Potency [3] | Potency [7] | Potency [8] | Potency [9] | Potency [11] | Potency [13] | Potency [14] | Potency [15]
active: Potency [6] 2.68 µM | Potency [12] 2.39 µM

CC(CCO)CCc1ccccc1 (stereo not drawn)
inactive: Potency [2] | Potency [20] | outcome [17] | Potency [3] | Potency [5] | Potency [6] | Potency [7] | Potency [8] | Potency [9] | Potency [10] | Potency [11] | max response [12] -8.5% | Potency [13] | Potency [14] | Potency [19] | Potency [15] | Potency [16]

COC(=O)Nc1nc2ccc(C(=O)c3cccs3)cc2[nH]1
active: Potency [6] 0.169 µM | Potency [12] 0.134 µM | Potency [16] 0.107 µM
inactive: Potency [1] | outcome [17] | Potency [3] | activity change, positive = activation [4] -4.13% [at 42.5 µM] | Potency [5] | Potency [7] | Potency [8] | Potency [9] | Potency [11] | Potency [13] | Potency [14] | Potency [19] | Potency [15]

CCC(=O)Oc1ccc(/C(CC)=C(\CC)c2ccc(OC(=O)CC)cc2)cc1
inactive: Potency [1] | Potency [20] | Potency [3] | Potency [5] | Potency [7] | Potency [8] | Potency [11] | Potency [13] | Potency [14] | Potency [15] | Potency [16]
active: Potency [6] 17.4 µM | Potency [10] 24.5 µM | Potency [12] 17.4 µM

C=CC(C)=CCC=C(C)C
inactive: Potency [2] | Potency [20] | outcome [17] | Potency [3] | Potency [5] | Potency [6] | Potency [7] | Potency [8] | Potency [9] | Potency [10] | Potency [11] | Potency [13] | Potency [14] | Potency [19] | Potency [15] | Potency [16]

C[C@@H]1C[C@H]2[C@@H]3CCC4=CC(=O)C=C[C@]4(C)[C@@]3(F)[C@@H](O)C[C@]2(C)[C@H]1C(=O)CO
inactive: Potency [1] | Potency [20] | Potency [6] | Potency [7] | Potency [8] | Potency [9] | Potency [10] | Potency [11] | Potency [13] | Potency [14] | Potency [19] | Potency [15] | Potency [16]

[O]=[Bi]
inactive: activity change, negative = cytotoxicity [2] 28.4% [at 6.97 µM] | activation (H2AX phosphorylation) [20] -0.036% [at 14 µM] | activation [17] 0% [at 7.01 µM] | activity change, negative = cytotoxicity [3] 2.81% [at 14 µM] | activity, negative = inhibition [18] -9.31% [at 8.39 µM] | activity change, positive = activation [4] -10.5% [at 8.39 µM] | activity change, negative = cytotoxic [6] 4.51% [at 6.97 µM] | cytotoxicity [7] -1.07% [at 6.97 µM] | activity change, negative = cytotoxic [8] 9.58% [at 6.97 µM] | activity change, negative = cytotoxicity [10] 3.35% [at 6.97 µM] | viability change, negative = cytotoxic [11] 0.919% [at 6.97 µM] | max response [12] 3.42% | cytotoxicity increase [14] -7.67% [at 6.97 µM] | activity change, negative = cytotoxic [19] 5.58% [at 6.97 µM] | cytotoxicity [15] -9.9% [at 6.97 µM] | cytotoxicity increase [16] -12.6% [at 6.97 µM]

COc1ccc(C(=O)c2cccc(O)c2)c(OC)c1
inactive: Potency [2] | Potency [20] | outcome [17] | Potency [3] | Potency [5] | Potency [6] | Potency [7] | Potency [8] | Potency [9] | Potency [10] | Potency [11] | Potency [13] | Potency [14] | Potency [19] | Potency [15] | Potency [16]

Reference: PubChem BioAssay (Tox21)
